Compound activity as filed in PubChem.
mHTT-CaM PPI inh = disrupts binding of mutant huntingtin to calmodulin | 190,000 compounds, 3.6% hits | inhibition, % at 15 µM | AID 1671202 | AlphaScreen His-mHTT/GST-CaM binding, luminescence | P42858;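 also: 0% = both proteins with DMSO and 100% = one protein alone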
Pf apPOL block = Pf-apPOL DNA polymerase inhibition | Recombinant Pf-apPOL, molecular beacon fluorescence, 1.5 h | inhibition, % at 10 µM | 210,000 compounds, 0.25% hits | AID 1794808
Active calls of the source: *; x = not tested or not shown. The entries come from a sample that favours hits as a whole. Rule as the data show it: active = inhibition above about 50%; inactive = the rest.

SMILES | mHTT-CaM PPI inh | Pf apPOL block
Cc1ccccc1-c1cc(-c2ccccc2O)on1 | -42 | -8
CC(=O)Nc1ccc(C2C(C#N)=C(N)Oc3cc(N(C)C)ccc32)cc1 (stereo not given) | 15 | -3
Cc1ccc(NC(=O)C(=O)NCCCn2ccnc2)cc1F | 17 | -8
Oc1c(C(Nc2cccc(Cl)c2)c2ccncc2)ccc2cccnc12 (stereo not given) | 100* | -10
Cc1cc(C)c(-n2c(O)c(C=C3C=Nc4ccccc43)c(=O)[nH]c2=O)c(C)c1 | 100* | 2
COC(=O)CNC(=O)N1CCCC1c1ccc(Cl)cc1 (stereo not given) | -7 | 0
CC1=C(C(=O)Nc2cc(Cl)ccc2C)C(c2cccs2)NC(=O)N1 (stereo not given) | 5 | 0
O=C(NCc1ccc(Cl)cc1)C1CCN(C(=O)c2cc3ccsc3[nH]2)CC1 | -5 | 7
C=CCn1c(C(=O)NCc2ccccn2)cc2sc(C)cc21 | 56* | -2
O=C(C1CCN(Cc2ccccc2F)CC1)N1CCN(C/C=C/c2ccccc2)CC1 | 35 | 0
Clc1ccccc1OCCCN1CCCC1 | -2 | 6
CC1CCN(c2nnc(C(=O)NCc3ccccn3)c3ccccc23)CC1 | 36 | -6
Cc1cccc(CNC(=O)c2nn(C)c3c2CN(C(=O)CSc2ccccc2)CC3)c1 | 66* | -7
CCOc1ccc(C(=O)Nc2ccc(SC(F)F)cc2)cc1 | -9 | 5
COc1ccc(N=Cc2[nH]c3ccc(Br)c(Cl)c3c2O)cc1 | 19 | -11
Cc1noc(C)c1C1CCCN1C(=O)c1cc(C(C)C)no1 (stereo not given) | -7 | -3
O=C(O)c1cc2c3c(c1)C1C=CCC1C(c1ccccc1)N3CC1CC=CC21 (stereo not given) | 94* | 3
O=C(c1ccc(F)c(F)c1)N1CCC(CCOc2ccccc2)CC1 | -25 | -5
O=C(C(Cc1ccccc1)N1C(=O)c2ccccc2C1=O)N1CCN(c2ccc(F)cc2)CC1 (stereo not given) | 51* | -14
COc1ccccc1N1CCN(C(=O)CCC(=O)N2CCN(c3ccccc3OC)CC2)CC1 | -2 | 1
Cn1c(C(=O)NC(C)(C)C)cc2c1CCN(Cc1cccc(F)c1)C2 | 16 | -4
COc1ccc(C(=O)N2CCC(n3c(-c4ccco4)nc4cccnc43)C2)cc1 (stereo not given) | -5 | -5
COc1ccc(-c2cc(-c3cc(C)ccc3O)[nH]n2)cc1 | 70* | -18
COc1cc(OC)c(NC(=O)c2cccnc2)cc1Cl | -2 | -5
S=c1[nH]nc(-c2cccnc2)n1-c1cccc(Cl)c1 | x | 0
SMILES | mHTT-CaM PPI inh | Pf apPOL block
O=C(NCc1ccc(F)cc1)c1ccc(N2CCN(c3ccccn3)CC2)c([N+](=O)[O-])c1 | 59* | -2
CN1CCN(Cc2cc([N+](=O)[O-])c(O)c3ncccc23)CC1 | 100* | 3
O=C(Nc1ccc(Cl)cc1)c1c(Cl)nsc1Cl | -15 | 0
O=C(O)c1coc2c1C(=NNc1ccccc1)CCC2 | x | -12
COC(=O)CCc1c(C)nc2c(c(-c3cccs3)nn2C2CCS(=O)(=O)C2)c1C (stereo not given) | 6 | -10
O=C(Nc1ccccn1)c1nc(-c2ccc(Cl)cc2)n2c1CCCCC2 | 1 | 1
N#Cc1cccc(N=c2oc3ccc(Br)cc3cc2C(N)=O)c1 | -8 | 3
COc1ccccc1C1NC(=O)NC(C)=C1C(=O)Nc1ccc(F)c(F)c1 (stereo not given) | 6 | 0
COC(=O)c1c(C)oc(C)c1S(=O)(=O)N1CCCN(c2ccc(C(F)(F)F)cn2)CC1 | x | -88
COc1ccccc1C(Nc1cc(C)ccn1)c1ccc2cccnc2c1O (stereo not given) | 99* | -8
CN1C(=O)C(=Cc2cn(CCOc3ccccc3Cl)c3ccccc23)C(=O)N(C)C1=O | -5 | -4
Cc1ccccc1C(=O)NC1CCc2[nH]c3ccc(Br)cc3c2C1 (stereo not given) | 100* | 0
CCOCC(=O)N1CCC(O)(c2ccccc2)C(N2CCCC2)C1 (stereo not given) | 8 | 3
Cc1nn(C(=O)c2cccs2)c(C)c1Sc1ccc(Br)cc1 | 4 | -4
Cc1ccc(C(=O)N2CCC(n3c(-c4ccco4)nc4cccnc43)C2)cc1 (stereo not given) | 14 | -2
O=C(Nc1ccc(Cl)cc1)c1cc(S(=O)(=O)NCc2ccco2)ccc1Cl | 7 | 9
O=C(CN1CCC(Cn2cnc3ccccc32)CC1)N1CCc2ccccc21 | -12 | -5
COc1ccccc1Nc1nc(-c2c(C)nc3ccccn23)cs1 | 62* | -3
O=C(O)CCC(=O)N1CCc2ccccc2C1 | -7 | 3
Cc1ccc(C)c(CNC(=O)c2cn3c(n2)CN(CC(C)C)CC3)c1 | 20 | 0
C=CCOc1ccc(/C=C2/SC(=Nc3cccc(C(=O)O)c3)NC2=O)cc1OC | 58* | -5
Cc1nn2c(CNC(=O)Cc3cccc(C(F)(F)F)c3)c(C)nc2s1 | -3 | 0
C[C@@]12CCC=C[C@H]1[C@H](c1ccc(C(F)(F)F)cc1)N(Cc1ccccc1)C2=O | 83* | -2
COc1ccc2c(c1)CN(c1ccc(Cl)cc1)CO2 | 51* | -8
Cc1ccc(C(Nc2ccccn2)c2ccc3cccnc3c2O)cc1 (stereo not given) | 99* | 3
SMILES | mHTT-CaM PPI inh | Pf apPOL block
COc1ccc(C=CC(=O)Oc2cc(C)[nH]c(=O)c2[N+](=O)[O-])cc1OC | 91* | 6
CCCCCCN1C[C@H](n2cc(-c3ccc(F)cc3)nn2)[C@@H](O)C[C@@H]1c1ccccc1 | 60* | -2
C/C=C1/CN2CCC34C(=Nc5ccccc53)C(=CNNc3ccccc3)C1CC24 (stereo not given) | 2 | x
COc1ccc(/C=C2/C(=O)ON=C2C)cc1Br | 14 | -12
COCCNC(=O)c1cnn2c(C)c(Cc3ccc(F)cc3)c(C)nc12 | 19 | -9
CCOc1ccccc1C1CC(c2ccc(F)cc2)Nc2nc(N)nn21 (stereo not given) | 72* | -2
O=C(NCc1ccccc1F)c1ccc2c(c1)Sc1ncccc1C(=O)N2C1CC1 | 6 | -2
CCOC(=O)N1CCc2nc(NC(=O)c3nc4ccccc4s3)sc2C1 | 36 | 0
COc1cc(CN2CCN(Cc3ccc(OC)c(OC)c3OC)CC2)cc(OC)c1OC | -6 | 0
CC(C)S(=O)(=O)c1csc(C(=O)NN=Cc2ccccc2Cl)c1Cl | x | -8
Oc1ccc(C2Oc3ccccc3C3CC(c4cccs4)=NN32)cc1O (stereo not given) | 29 | -1
Cc1ccc2nc(C(=O)NCCN3CCCCCC3)cn2c1 | 50* | 34
Cc1ccc(C)c(-c2csc(Nc3ccc(Cl)cc3)n2)c1 | 67* | -5
Cc1cc(C)c2oc(=O)n(C3CCN(C(=O)COc4ccccc4)CC3)c2c1 | 73* | -3
Cc1ccc(Cn2c(NN3CCN(C)CC3)nc3c2c(=O)[nH]c(=O)n3C)cc1 | 3 | -6
COCCCNC(=O)C1CCN(Cc2cc3ccccc3n2Cc2ccc(C)cc2)CC1 | 76* | -4
O=C(NCC1COC2(CCCC2)O1)C1CCCC1 (stereo not given) | -5 | 5
